Compound activity as filed in PubChem BioAssay.
Sampled rows, rich in hits. Any-hit rate of the full collection: about 3.4%.
hgDAF-12 ag = agonists of H. glycines DAF-12 nuclear receptor; HEK293 GAL4-hgDAF12 UAS-luciferase reporter, agonist luminescence; normalized to butyrate control; activation, % at 6.8 µM; 370,000 tested, 1.8% active; AID 687014;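 active = activation above a cutoff set at the mean of all screened compounds plus 3 SD, cut at about 10% in these data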;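 note: 0% = DMSO wells and 100% = sodium butyrate wells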
ssDAF-12 act = activates DAF-12 receptor from parasite S. stercoralis. 370,000 tested, 1% active. activation, % at 6.8 µM. AID 652126. HEK293 ssDAF-12/GRIP1 lit1-tk-luc reporter, luminescence; % of 3 µM dafachronic acid response;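 active = activation above the mean over all tested compounds plus 3 SD, cut at about 0.9% in these data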;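 note: 0% = DMSO-only wells and 100% = 3 µM delta7-dafachronic acid wells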
APP 5'UTR act = APP 5'UTR luciferase reporter activation; SH-SY5Y APP 5'UTR luciferase reporter, luminescence; zero percent = DMSO vehicle wells; activation, % at 2 µM; 190,000 tested, 1% active; AID 1276;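 active = activation above a set limit, based on mean plus 3 SD of controls, cut at about 140% in these data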
NF-kB expr up = compounds increasing NF-kB expression in human neuronal cells | NF-kB reporter expression; active compounds read high | fold change at 12.5 µM | 190,000 tested, 1.6% active; in the data active = fold change above about 3.3
hcDAF-12 act = activators of H. contortus DAF-12 nuclear receptor; HEK293 hcDAF-12 lit1-tk-luc reporter, luminescence; 0% DMSO, 100% Δ7-dafachronic acid; activation, % at 6.8 µM; 370,000 tested, 1.4% active;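 active = activation above the mean of all tested compounds plus 3 SD, cut at about 5.5% in these data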;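 note: 100% = response to 3 µM Δ7-dafachronic acid high control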
LXR ag = LXR-beta agonism as hcDAF-12 counter-screen. shares compounds with hcDAF-12 act. HEK293 Gal4-LXR tk-luc reporter, luminescence, 24 h; normalized: DMSO 0%, positive control 100%. activation, % at 6.8 µM. 3,400 tested, under 10 active. AID 743027;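 active = mean percent activation of the reporter above a cutoff set as the average over tested compounds plus their standard deviation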
Target sequence (P55055 whole entry, looked up, the tested form may be a part): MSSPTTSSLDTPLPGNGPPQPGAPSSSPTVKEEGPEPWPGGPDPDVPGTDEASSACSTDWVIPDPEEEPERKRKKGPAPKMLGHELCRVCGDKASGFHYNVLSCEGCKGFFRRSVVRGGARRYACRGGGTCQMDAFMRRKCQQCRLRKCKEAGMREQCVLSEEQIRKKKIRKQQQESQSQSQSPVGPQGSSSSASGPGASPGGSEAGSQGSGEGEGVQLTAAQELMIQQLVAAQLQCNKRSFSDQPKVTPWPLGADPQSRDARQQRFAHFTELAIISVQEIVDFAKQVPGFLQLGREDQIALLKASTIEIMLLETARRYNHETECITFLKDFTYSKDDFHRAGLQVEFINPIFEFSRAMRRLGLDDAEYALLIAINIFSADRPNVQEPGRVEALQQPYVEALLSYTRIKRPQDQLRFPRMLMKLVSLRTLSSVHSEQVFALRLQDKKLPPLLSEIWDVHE
hcDAF12 conf = hcDAF-12 agonism, confirmation assay; shares compounds with hcDAF-12 act; HEK293 hcDAF-12 lit1-tk-luc reporter, luminescence; % of Δ7-dafachronic acid response; activation, % at 6.8 µM; 3,400 tested, 61% active;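 active = mean activation across triplicate tests above the threshold derived from the earlier primary screen, cut at about 5.5% in these data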;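 note: 0% = DMSO only wells and 100% = 3 µM Δ7-dafachronic acid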
hgDAF12 conf = hgDAF-12 agonism, confirmation assay. shares compounds with hgDAF-12 ag. HEK293 GAL4-hgDAF12 luciferase reporter, agonist mode; percent of butyrate response. activation, % at 6.8 µM. 3,300 tested, 80% active;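 active = mean activation over triplicate wells above the hit cutoff derived from the earlier primary screen, cut at about 11% in these data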;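 note: 0% = DMSO low control and 100% = 2 mM sodium butyrate high control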
LXR ag 2 = LXR-beta agonism as DAF-12 counter-screen. shares compounds with hgDAF-12 ag. HEK293 Gal4-LXR luciferase reporter, 24 h. activation, % at 6.8 µM. 3,300 tested, under 10 active. AID 743051;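 active = mean activation of the triplicate above a set limit carried over from the primary screen, none filed active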
* hit, by the source's call; nt = no result shown.

SMILES	hgDAF-12 ag	ssDAF-12 act	APP 5'UTR act	NF-kB expr up	hcDAF-12 act	LXR ag	hcDAF12 conf	hgDAF12 conf	LXR ag 2
Cc1c(NC2=C(Cl)C(=O)N(c3ccccc3)C2=O)c(=O)n(-c2ccccc2)n1C	0.5	0.1	4.3	0.98	2.5	nt	nt	nt	nt
Cc1csc2ncc(C(=O)NCCc3ccccc3)c(=O)n12	14.0*	1.9*	30.4	1.83	8.7*	0.4	6.3*	8.6	0.3
COc1ccc(-c2cc3nc(C)cc(N)n3n2)cc1	19.5*	2.4*	147.4*	4.14*	14.9*	1.9	12.8*	19.2*	1.1
Cc1ccccc1CN[C@@H]1CC[C@@]23CCCN2C(=O)CCC[C@H]3C1	-2.7	-1.1	nt	nt	0.5	nt	nt	nt	nt
Cn1ccc(C(=O)Nc2ccc(Br)cc2Br)n1	19.6*	0.7	142.7*	7.56*	7.7*	1.0	2.9	13.0*	0.9
Cc1ccc(NC(=O)N2CCc3ccccc32)cc1C	15.6*	1.2*	159.9*	9.21*	14.9*	2.2	9.4*	24.5*	1.2
COc1cccc(O[C@H]2C=C[C@@H](c3ccccc3)O[C@@H]2CO)c1	0.4	-1.5	nt	nt	0.1	nt	nt	nt	nt
Nc1cc(-c2nc3ncccc3o2)ccc1Cl	14.3*	1.4*	82.8	2.49	12.0*	0.9	8.3*	10.1	0.4
Cc1csc(NC(=O)c2ccc3nc[nH]c3c2)n1	19.7*	0.1	nt	nt	9.8*	1.2	5.1	19.6*	0.9
CC(C)N1Cc2nnn(Cc3ccccc3)c2-c2cc(F)ccc2S1(=O)=O	-5.3	-1.5	nt	nt	-3.5	nt	nt	nt	nt
O=C1CCc2cc(S(=O)(=O)Nc3ccccc3Cl)ccc2N1	0.4	-0.6	nt	nt	-0.6	nt	nt	nt	nt
Cc1ccc(-c2nnc(SCc3ccc([N+](=O)[O-])cc3)n2-c2ccccc2)cc1	0.1	-1.8	nt	nt	-2.0	nt	nt	nt	nt
COc1cccc(C(=O)Nc2ccc3ccccc3c2)c1	17.1*	0.5	nt	nt	7.5*	1.9	9.9*	24.3*	1.5
O=C(CCc1ccccc1-c1ccccc1CCNC(=O)c1c(F)cccc1F)NCc1ccccc1	-5.7	-1.1	nt	nt	-3.0	nt	nt	nt	nt
COc1ccccc1NC(CC(=O)c1ccccc1)C(=O)OCC(=O)c1ccc(C)cc1 (configuration not stated)	14.0*	0.5	46.0	0.74	8.5*	1.9	14.8*	15.9*	1.1
Cc1cc(NC(=O)c2ccc(C(C)(C)C)cc2)no1	14.5*	0.1	nt	nt	7.2*	1.8	5.6*	21.3*	1.2
CN1CCC(Oc2ccccc2Sc2ccc(C(F)(F)F)cc2)CC1	1.9	-2.0	2.3	0.69	0.7	nt	nt	nt	nt
Cc1cc(C)nc(NC(=O)c2ccc(C)c([N+](=O)[O-])c2)n1	-0.3	-1.0	2.2	1.06	-0.6	nt	nt	nt	nt
COc1cccc(-c2nc3ccccc3s2)c1	17.2*	1.7*	142.8*	7.8*	14.9*	1.6	10.9*	26.6*	1.1
COC(=O)[C@]12C[C@H](CC(=O)NCc3cccc4ccccc34)C(=O)N(Cc3cccc4ccccc34)C1=C[C@H](C(C)(C)C)O[C@@H]2C	-1.0	-1.9	nt	nt	-2.0	nt	nt	nt	nt
COC(=O)[C@]12C[C@H](CC(=O)N3CCSCC3)C(=O)N(CCc3ccc(OC)c(OC)c3)C1=C[C@H](C1CCCC1)O[C@@H]2C	0.7	-1.6	nt	nt	-2.4	nt	nt	nt	nt
c1ccc(Nc2nc3ccccc3o2)cc1	14.2*	0.9*	133.1	5.26*	8.1*	1.4	8.3*	21.4*	0.9
COc1ccc(-c2nc3ccccc3s2)cc1NC(C)=O	19.1*	0.4	153.7*	2.37	9.6*	0.9	7.8*	16.3*	0.7
O=C1c2ccccc2C(=O)C1c1ccnc2ccccc12	21.1*	5.1*	146.1*	nt	24.1*	1.5	17.5*	7.7	1.0
CC(C)(C)OC(=O)NCc1ccccc1/C=C/S(=O)(=O)NC1CCCC1	-3.2	-1.6	nt	nt	-2.4	nt	nt	nt	nt
SMILES	hgDAF-12 ag	ssDAF-12 act	APP 5'UTR act	NF-kB expr up	hcDAF-12 act	LXR ag	hcDAF12 conf	hgDAF12 conf	LXR ag 2
C=C(C)C(=O)Nc1ccc2nn(-c3ccccc3O)nc2c1	20.4*	1.6*	nt	nt	8.0*	2.0	10.1*	20.3*	1.0
CC(C)(CO)CNC(=O)CCc1nnc(CCCc2ccccc2)o1	1.5	-0.7	8.7	1.59	1.6	nt	nt	nt	nt
Nc1nn(-c2ccccc2)c(N)c1N=Nc1ccccc1	21.5*	0.6	3.1	8.05*	9.0*	1.3	4.0	29.2*	0.9
Cc1ccc(Cn2cc(COC(=O)NCC(C)C)nn2)cc1	-2.4	-1.0	nt	nt	-2.4	nt	nt	nt	nt
CC[C@H](CCC(=O)N(c1ccccc1)c1ccccc1)c1ccc(C)cc1	0.9	-0.8	nt	nt	-0.9	nt	nt	nt	nt
O=C(Nc1ccc(NC(=O)C2CC2)nc1)c1ccco1	3.9	0.0	26.0	1.71	-0.9	nt	nt	nt	nt
C(=N\Nc1nc2ccccc2s1)/c1ccco1	15.3*	2.6*	202.6*	5.51*	16.6*	1.8	11.8*	20.9*	1.3
CCCCNC(=O)C[C@H]1C[C@@]2(C(=O)OC)C(=C[C@H](COCc3ccccc3)O[C@@H]2C)N(Cc2cccc3ccccc23)C1=O	0.0	-1.5	nt	nt	-1.3	nt	nt	nt	nt
CCCCCCCCN1C(=O)[C@@H](CC(=O)NCCc2ccccc2OC)C[C@@]2(C(=O)OC)C1=C[C@H](C(C)C)O[C@@H]2C1CC1	-2.4	-1.2	nt	nt	-3.0	nt	nt	nt	nt
Fc1ccccc1Nc1nc2ccccc2o1	16.2*	0.8	nt	nt	8.2*	1.8	9.0*	19.1*	0.8
NC(=O)c1ccccc1NC(=O)c1ccc2ccccc2c1	22.6*	3.1*	nt	nt	11.3*	1.9	9.2*	22.5*	1.0
COc1ccc2c(c1)CCC/C2=N\NC(=O)c1ccoc1C	24.9*	1.2*	108.5	1.66	7.6*	-0.1	0.2	4.6	0.1
O=C(CC(Nc1ccccc1Cl)C(=O)OCC(=O)c1cccs1)c1ccccc1 (configuration not stated)	1.5	-1.2	73.0	0.48	0.5	nt	nt	nt	nt
COC(=O)[C@]12C[C@H](CC(=O)NCCCN3CCCC3=O)C(=O)N(Cc3cccc4ccccc34)C1=C[C@H](COCc1ccccc1)O[C@@H]2C	3.9	-0.7	nt	nt	-1.3	nt	nt	nt	nt
O=C(Nc1ncccc1O)c1ccc(Oc2ccccc2)cc1	19.2*	0.2	nt	nt	6.8*	1.1	5.8*	26.1*	0.5
C/C(=N/NC(=O)c1cccs1)c1cccc(N)c1	16.2*	-0.5	110.8	2.11	7.0*	0.6	4.4	9.9	0.2
C=CCN1C(=O)[C@@H](CC(=O)NCCCOCCCC)[C@]2(C(=O)OC)CCCCC=C12	1.1	-1.6	nt	nt	0.6	nt	nt	nt	nt
O=C(Nc1nc2ccccc2n1CCN1CCCC1)c1ccc(Cl)cc1	17.9*	-0.3	65.0	2.25	7.3*	0.6	9.5*	16.2*	0.4
